{"source": "PubChem BioAssay (NCATS)", "note": "Several values for one entry are separate records, joined by “and”; a condition that tells them apart may be missing. Equal values may be shown once. Results filed as inconclusive are left out. Values without a mark were called inactive. Activity calls are given as the source filed them. The call rests on the fitted dose curve; in most records, active means well fitted cell-killing curve with a large enough effect; inconclusive means small, poorly fitted or top-dose-only effect; inactive means no such curve, though single readings can be large or run the other way. Potency means the concentration at half of the fitted maximal effect."}
{"experiment": "qHTS of pediatric cancer cell lines to identify multiple opportunities for drug repurposing: Confirmatory screen for BT-37 cells (AID 1347117); further: nearly all actives have a fitted effect of over 55% in size", "conditions": "BT-37 pediatric cancer cells, viability; series mostly up to 45.9 µM; activity change, negative = cytotoxic: at the top concentration", "from_the_text": "Drug repurposing or repositioning has been offered as a strategy for drug development in oncology programs. This approach has special potential for childhood cancers and other rare or orphan diseases, where the expected return on new drug development has been a disincentive to pharmaceuticals.\nIn this project we exploit the poly-pharmacology of drugs to discover new indications via phenotypic screening of a panel of 19 well-characterized cell lines derived from solid tumors seen in children and adolescents. The goal is to identify approved drugs with previously unrecognized anticancer properties that has the potential to reveal new mechanisms and biological processes involved in carcinogenesis or drug resistance. We employed a titration-based paradigm (quantitative high-throughput screening or qHTS), where all compounds were tested at multiple concentrations for their effect on cell viability. Concentration-response curves (CRCs) were derived directly from the primary screen, and both potency and efficacy values were used to identify compounds with robust bioactivity profiles. We screened the NIH Chemical Genomics Center (NCGC) Pharmaceutical Collection (NPC) and Mechanism Interrogation Plate (MIPE) small molecule collections of approved and investigational compounds against these cell lines; and measured metabolically active cells after 48 hours of compound treatment as a proxy for cell viability.\nAssay Submitter: Nathalia J. Martinez, National Center for Advancing Translational Sciences, National Institutes of Health, Rockville, MD, USA; email: natalia.martinez@nih.gov\n[1] Shen, M et al. Quantitative high-throughput phenotypic screening of pediatric cancer cell lines identifies multiple opportunities for drug repurposing. Oncotarget 2017 Dec 19;9(4):4758-4772. PMID 29435139.\nThe cells were obtained from University of North Carolina (UNC), Pediatric Preclinical Testing Program (PPT), and Coriell Institute (CI).\nqHTS cell viability assay:\nCells were assayed in growth media at a density of 500-1,000 cells/well. Five microliters of cells were dispensed into 1,536-well, white, solid-bottom, TC-treated plates (Greiner Bio One) using a multidrop dispenser and incubated at 37 degrees C, 5% CO2, under a humidified atmosphere for 5 hours. Twenty-three nanoliters of compounds and controls (neutral control DMSO or positive control bortezomib at final concentration of 2.3 µM) were subsequently transferred by Kalypsys pintool. For primary screens, the MIPE collection was tested at 11-point dilutions (final concentrations range from 0.78 nM to 46 µM) and the NPC collection at 8-point dilutions (final concentrations range from 0.59 nM to 46 µM). Compounds tested in follow-up screens were assayed at 11-point dilutions. Cells were incubated for 48 hours, followed by addition of 3 µL of CellTiter-Glo (Promega). After a 15 min incubation at room temperature, samples were analyzed for luminescence intensity using a ViewLux High-throughput CCD imager equipped with clear filters.", "units": {"activity change, negative = cytotoxic": "%"}}
{"molecule": "CCCCCCCCCCCC[N+](C)(C)CCOc1ccccc1", "Potency": "20.8 µM (active)"}
{"molecule": "CCCCCCCCC(=O)NCc1ccc(O)c(OC)c1", "activity change, negative = cytotoxic": -5.17}
{"molecule": "COC(=O)C1=CCCN(C)C1", "activity change, negative = cytotoxic": 4.75}
{"molecule": "CC[n+]1c(-c2ccccc2)c2cc(N)ccc2c2ccc(N)cc21", "Potency": "1.04 µM (active)"}
{"molecule": "CCc1ccc(C2CCNCC2)cc1", "activity change, negative = cytotoxic": -11}
{"molecule": "COc1ccc2c(C(=O)c3ccc(Cl)cc3)c(C)n(CC(=O)O)c2c1", "activity change, negative = cytotoxic": -3.37}
{"molecule": "Cc1ccc([N+](=O)[O-])[c]2c1[O][Hg]2", "Potency": "1.47 µM (active)"}
{"molecule": "CC1Sc2c(C(=O)O)c(=O)c3cc(F)c(N4CCNCC4)cc3n21", "note": "(configuration not stated)", "activity change, negative = cytotoxic": -13}
{"molecule": "C[C@@H]1C[C@@H]([C@H](O)CC2CC(=O)NC(=O)C2)C(=O)[C@@H](C)C1", "Potency": "1.04 µM (active) and 1.17 µM (active)"}
{"molecule": "CN(C)C(=S)SSC(=S)N(C)C", "Potency": "1.04 µM (active)"}
{"molecule": "C[C@@H]1O[C@@H](O[C@@H]2C=C3CC[C@@H]4[C@H](CC[C@]5(C)[C@@H](c6ccc(=O)oc6)CC[C@]45O)[C@@]3(C)CC2)[C@H](O)[C@H](O)[C@H]1O", "Potency": "0.0147 µM (active)"}
{"molecule": "ClC1=C(Cl)C2(Cl)C(CBr)CC1(Cl)C2(Cl)Cl", "note": "(configuration not stated)", "activity change, negative = cytotoxic": -12.6}
